Experiment [1] in a line: qHTS assay to identify small molecule antagonists of the glucocorticoid receptor (GR) signaling pathway - cell viability counter screen (AID 720693). Note: nearly all actives have a fitted effect of over 55% in size. Note: potency is the fitted concentration of half-maximal effect. On the technique in general: Quantitative high-throughput screening tests each substance at several concentrations.
Experiment [2] is described as follows: qHTS assay for identifying genotoxic compounds that show differential cytotoxicity against isogenic chicken DT40 cell lines with known DNA damage response pathways - wild type cell line (AID 743012). Note: nearly all actives have a fitted effect of over 60% in size. Note: potency is the fitted concentration of half-maximal effect. An outline of the steps: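 First, wild type DT40 cells were plated at 300 per well and equilibrated about 0.5 h at 37 C/5% CO2. Next, compounds in DMSO were added and exposure lasted 40 h. Finally, CellTiter-Glo was added for 30 min at room temperature and luminescence recorded.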

The nature of experiment [3]: qHTS assay for identifying genotoxic compounds that show differential cytotoxicity against isogenic chicken DT40 cell lines with known DNA damage response pathways - Rad54/Ku70 mutant cell line (AID 743015). Note: nearly all actives have a fitted effect of over 60% in size. Note: potency is the fitted concentration of half-maximal effect.
Experiment [4] in a line: qHTS assay to identify small molecule antagonists of the androgen receptor (AR) signaling pathway - cell viability counter screen (AID 743033; note: nearly all actives have a fitted effect of over 45% in size; note: potency is the fitted concentration of half-maximal effect).
Experiment [5] addresses Androgen receptor (Homo sapiens) (UniProt P10275). Kind of experiment: qHTS assay to identify small molecule agonists of the androgen receptor (AR) signaling pathway (AID 743036; active = well fitted activation curve with a large enough effect in the signal ratio in the repeat runs, with a control signal flat, not every such curve was filed as active; the % refers to the signal ratio). The procedure, abridged:
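Reporter line: GeneBLAzer AR-UAS-bla-GripTite (HEK293). Steps: plate cells, 4 h rest, add compounds, 16 h at 37C, add LiveBLAzer B/G substrate, 2 h at RT, read fluorescence.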

For experiment [6] the target is unchanged. Kind of experiment: qHTS assay to identify small molecule agonists of the androgen receptor (AR) signaling pathway using the MDA cell line (AID 743040; note: nearly all actives have a fitted effect of over 20% in size). The procedure, abridged: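 Luminescence from ONE-Glo, read after 30 min at room temperature, reflects MMTV-driven luciferase in MDA-kb2 cells (AR- and GR-responsive). Treatment lasted 16 h at 37C, 0% CO2.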

Experiment [7] in a line: qHTS assay to identify small molecule antagonists of the androgen receptor (AR) signaling pathway using the MDA cell line - cell viability counter screen (AID 743041; note: nearly all actives have a fitted effect of over 45% in size; note: potency is the fitted concentration of half-maximal effect). The procedure, abridged:
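Viability counter screen run alongside the AR antagonist reporter: cells seeded 5 h before compound, R1881 added, 16 h incubation at 37C without CO2, fluorescent CellTiter-Fluor signal quantified.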

The target in experiment [8] is Androgen receptor (Homo sapiens) (UniProt P10275). Description: qHTS assay to identify small molecule antagonists of the androgen receptor (AR) signaling pathway using the MDA cell line (AID 743042; note: nearly all actives have a fitted effect of over 55% in size). The procedure, abridged:
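MDA-kb2 cells (human breast carcinoma, stably carrying an MMTV-luciferase reporter responsive to AR and GR) were plated at 3,000 cells/well and preincubated 5 hr at 37C, then given compound plus R1881 agonist for 16 h. ONE-Glo luminescence was read.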

Experiment [9] can be described thus: qHTS assay for identifying genotoxic compounds that show differential cytotoxicity against isogenic chicken DT40 cell lines with known DNA damage response pathways - Rev3 mutant cell line (AID 743014). Note: nearly all actives have a fitted effect of over 55% in size. Note: potency is the fitted concentration of half-maximal effect.
Experiment [10] addresses Androgen receptor (Homo sapiens) (UniProt P10275). Description: qHTS assay to identify small molecule antagonists of the androgen receptor (AR) signaling pathway (AID 743035; active = well fitted inhibition curve with a large enough effect in the signal ratio in the repeat runs, not every such curve was filed as active; the % refers to the signal ratio; note: potency is the fitted concentration of half-maximal effect). The procedure, abridged: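 Beta-lactamase FRET read (2 h RT incubation with LiveBLAzer B/G) following 16 h of compound plus R1881 treatment of AR-UAS-bla HEK293 cells, which had been pre-incubated 4 h at 37C.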

Molecules are shown by their SMILES. Records with an inconclusive call do not appear. Calls of active or inactive are those of the source. Unless noted, calls come from the whole dose curve; as a rule, active = well fitted curve in the direction sought with a large enough effect in the repeat runs; inconclusive = weak or mixed curves; inactive = no such curve, though single readings can be large; an effect the other way counts as inactive or inconclusive.

Sequence of Androgen receptor (Homo sapiens) (P10275 whole entry, looked up): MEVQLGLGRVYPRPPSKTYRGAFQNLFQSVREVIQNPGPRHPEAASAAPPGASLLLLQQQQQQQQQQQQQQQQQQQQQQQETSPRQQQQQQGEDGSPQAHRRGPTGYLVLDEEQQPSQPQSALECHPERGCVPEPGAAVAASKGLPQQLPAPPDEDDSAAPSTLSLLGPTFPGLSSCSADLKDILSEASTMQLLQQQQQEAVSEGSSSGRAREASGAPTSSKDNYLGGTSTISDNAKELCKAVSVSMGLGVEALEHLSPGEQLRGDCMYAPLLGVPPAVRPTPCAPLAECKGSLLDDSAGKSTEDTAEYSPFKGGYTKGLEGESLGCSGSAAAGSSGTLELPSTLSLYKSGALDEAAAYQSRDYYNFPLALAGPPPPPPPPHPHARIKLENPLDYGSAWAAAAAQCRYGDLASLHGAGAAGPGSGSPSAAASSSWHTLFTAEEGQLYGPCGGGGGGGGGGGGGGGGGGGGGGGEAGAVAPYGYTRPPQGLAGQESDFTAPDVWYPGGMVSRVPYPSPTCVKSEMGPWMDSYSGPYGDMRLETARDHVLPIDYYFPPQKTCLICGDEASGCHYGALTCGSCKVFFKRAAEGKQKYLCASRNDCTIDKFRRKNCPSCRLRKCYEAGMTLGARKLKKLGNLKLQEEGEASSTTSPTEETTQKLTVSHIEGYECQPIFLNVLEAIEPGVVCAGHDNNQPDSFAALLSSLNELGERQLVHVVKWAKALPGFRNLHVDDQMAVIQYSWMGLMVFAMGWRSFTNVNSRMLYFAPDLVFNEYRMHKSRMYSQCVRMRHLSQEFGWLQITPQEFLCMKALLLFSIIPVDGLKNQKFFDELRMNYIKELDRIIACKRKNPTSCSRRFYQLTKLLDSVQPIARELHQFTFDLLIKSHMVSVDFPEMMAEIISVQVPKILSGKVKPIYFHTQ

On to `Cc1cscn1`, for which the Potency result in [1], in experiment [2], in [3], in experiment [4], in [7] and in experiment [8] was “inactive” each time. The result in experiment [5] and in experiment [6] was inactive.
For `CC1(C)[C@H](C(=O)O)N2C(=O)C[C@H]2S1(=O)=O`, the Potency result in [1], in experiment [2], in [9], in experiment [4] and in experiment [7] was “inactive” throughout.
As to `COc1ccccc1N1CCN(CC(O)COc2cccc3ccccc23)CC1` (stereo not given), the Potency entry in experiment [1] and in experiment [7] was “inactive” throughout. Further, the Potency in experiment [2] was 23.7 µM (active); in experiment [9] it was 29.8 µM (active).
Take `Oc1cc2c(cc1O)[C@H]1c3ccc(O)c(O)c3OC[C@@]1(O)C2`: the Potency entry in experiment [1] was “inactive”. The Potency was 43.8 µM (active) in [2] and 31 µM (active) in [3].
In the case of `CCCCCC[C@@H](O)C/C=C\CCCCCCCC(=O)OCC(O)CO` (stereo not given in full), the Potency result in experiment [1], in [2], in [3], in [4], in experiment [10] and in [7] was “inactive” in each case. In [8], the Potency entry was “inactive”. The compound was called inactive in experiment [5] and in [6].
For the compound `CN1CCCC(CC2c3ccccc3Sc3ccccc32)C1` (stereo not given), the Potency result in experiment [1] and in [7] was “inactive” in each case. In addition, the Potency in experiment [2] is 5.07 µM (active); in [9], 7.17 µM (active).
Regarding `CCCCCCCCCCC(=O)O`, the Potency result in [1], in [2], in experiment [9], in experiment [4] and in experiment [7] was “inactive” each time.
On to `CCCC(=O)C(=O)O`, for which the Potency result in experiment [1], in [2], in experiment [9], in experiment [4] and in [7] was “inactive” in each case.
Turning to `Oc1cccc(O)c1O`, the Potency entry in [1], in experiment [4] and in experiment [7] was “inactive” in each case. For the same compound, the figures for the Potency in [2] and in experiment [9] were 26.6 µM (active) and 48.1 µM (active), respectively.
Regarding `O=C(O)CCc1nc(-c2ccccc2)c(-c2ccccc2)o1`, the Potency entry in experiment [1], in experiment [2], in [9], in experiment [4] and in [7] was “inactive” in each case.
On to `COc1cc(C(=O)NC2CCN(C)CC2)ccc1Nc1ncc2c(n1)N(C1CCCC1)CC(F)(F)C(=O)N2C`, for which the Potency is 22.5 µM (active) in experiment [1]; 0.0044 µM (active) in experiment [2]; 0.0056 µM (active) in [3]; 15.9 µM (active) in [4]; 0.0032 µM (active) in [10]; 62.8 µM (active) in [7]. Besides, the compound was called inactive in experiment [6].
`C=C(C)[C@@H]1CCC2=CCC[C@@H](C)[C@]2(C)C1`: the Potency result in experiment [1], in experiment [4], in [10], in experiment [7] and in experiment [8] was “inactive” each time. Moreover, the Potency in experiment [2] was 27.3 µM (active); in experiment [3] it was 15.4 µM (active). Also, the compound was called inactive in [5] and in experiment [6].
With `CC1CC(OC(=O)C(O)c2ccccc2)CC(C)(C)N1C` (stereo not given), the Potency entry in experiment [1], in experiment [2], in [9], in [4] and in experiment [7] was “inactive” in each case.
With `CC(C)COCC(CN(Cc1ccccc1)c1ccccc1)N1CCCC1` (stereo not given), the Potency entry in experiment [1], in experiment [4] and in [7] was “inactive” throughout. Further, the Potency in experiment [2] was 5.31 µM (active); in experiment [9], 8.41 µM (active).
For `CC1CC(C)C(=O)C1=O` (stereo not given), the Potency entry in experiment [1], in [2], in experiment [9], in experiment [4] and in experiment [7] was “inactive” each time.
For the compound `OCCOCC#CCOCCO`, the Potency result in experiment [1], in experiment [2], in [9], in experiment [4] and in experiment [7] was “inactive” throughout.
`CC(O)c1ccccc1` (stereo not given): the Potency entry in experiment [1], in experiment [2], in [3] and in experiment [4] was “inactive” in each case.
For `O=[N+]([O-])c1ccc(Nc2ccc(Nc3ccccc3)c(S(=O)(=O)O)c2)c([N+](=O)[O-])c1`, the Potency entry in experiment [1], in experiment [2], in experiment [9], in experiment [4] and in experiment [7] was “inactive” throughout.
Consider `c1csc(SSc2cccs2)c1`, for which the Potency entry in [1] and in experiment [7] was “inactive” each time. For the same compound, the Potency is 12.2 µM (active) in [2], 6.86 µM (active) in experiment [9] and 38.9 µM (active) in experiment [4].
Regarding `CCOC(=O)c1ccc(C#Cc2ccc3c(c2)C(C)(C)CCS3)nc1`, the Potency result in experiment [1], in experiment [4] and in experiment [7] was “inactive” each time. For the same compound, the results for the Potency in experiment [2] and in experiment [9] were 23.7 µM (active) and 29.8 µM (active), respectively.
Turning to `C=C1c2cccc(O)c2C(O)=C2C(=O)[C@]3(O)C(O)=C(C(N)=O)C(=O)[C@@H](N(C)C)[C@@H]3[C@@H](O)[C@H]12`, the Potency result in experiment [1], in [2], in [9], in experiment [4] and in experiment [7] was “inactive” in each case.
In the case of `CCOC(=O)c1ccc(OCCN2C[C@H](O)[C@@H](O)[C@H](O)[C@H]2CO)cc1`, the Potency result in experiment [1], in [2], in [9], in experiment [4] and in experiment [7] was “inactive” throughout.
For `N#CCCN(CCO)CCO`, the Potency result in [1], in experiment [2], in experiment [9], in [4] and in [7] was “inactive” each time.
`Cc1ccc2c(Br)cc(Br)c(O)c2n1`: the Potency result in [1], in [4] and in experiment [7] was “inactive” in each case. For the same compound, the Potency is 7.5 µM (active) in experiment [2] and 9.44 µM (active) in experiment [9].
For `O=c1[nH]c2ccc(Cl)cc2o1`, the Potency result in experiment [1], in experiment [2], in experiment [9], in experiment [4] and in experiment [7] was “inactive” throughout.
Take `CCCCCCCC/C=C\CCCCCCCCO`: the Potency result in [1], in experiment [2], in experiment [9], in [4] and in [7] was “inactive” each time.
With `CO/N=C(/C(=O)N[C@@H]1C(=O)N2C(C(=O)O)=C(COC(N)=O)CS[C@H]12)c1ccco1`, the Potency result in experiment [1], in [2], in experiment [3], in experiment [4] and in experiment [7] was “inactive” throughout.
On to `COc1cc(Nc2c(C#N)cnc3cc(OCCCN4CCN(C)CC4)c(OC)cc23)c(Cl)cc1Cl`, for which the Potency is 23.9 µM (active) in experiment [1]; 1.88 µM (active) in experiment [2]; 2.37 µM (active) in experiment [3]; 23.9 µM (active) in experiment [4]; 33.5 µM (active) in experiment [7].
As to `CCOc1ccc(Cc2nccc3cc(OCC)c(OCC)cc23)cc1OCC`, the Potency entry in experiment [1], in [10] and in experiment [7] was “inactive” in each case. The Potency is 4.03 µM (active) in experiment [2] and 5.07 µM (active) in [3]. The call in experiment [5] and in experiment [6] was inactive.
With `C=CC(=O)[O-].C=CC(=O)[O-].[Zn+2]`, the Potency result in experiment [1], in experiment [2], in experiment [3], in experiment [4] and in experiment [7] was “inactive” throughout.
As for `Clc1ccc(Nc2nnc(Cc3ccncc3)c3ccccc23)cc1`, the Potency result in experiment [1], in [4] and in experiment [7] was “inactive” each time. Also, the Potency in [2] was 29.8 µM (active); in experiment [3] it was 26.6 µM (active).
Regarding `COc1cc(C(=O)NCCCCCC(=O)O)cc(OC)c1OC`, the Potency entry in experiment [1], in experiment [2], in [3], in experiment [4] and in experiment [7] was “inactive” each time.
`O=C(O)c1ccc(OCCCOc2ccc(C(=O)O)cc2)cc1`: the Potency result in experiment [1], in [2], in [3], in experiment [4] and in experiment [7] was “inactive” each time.
As to `CC(=O)Oc1ccc([N+](=O)[O-])cc1CCl`, the Potency result in experiment [1] and in experiment [4] was “inactive” each time. In addition, the results for the Potency in [2], in experiment [3] and in experiment [7] were 8.63 µM (active), 3.86 µM (active) and 54.5 µM (active), respectively.
